# Among all 31,000 sequences or so, about 1,400 (4.5%) were called active.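 How the source made its calls: active means median seed-adjusted z-score above 1 or below -1; inactive means the rest.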 The entries come from a sample that favours actives as a whole.
# Assay: Novel Modifiers of Survival Motor Neuron (SMN) Protein: Gene Identification via Genome-wide siRNA Screen;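 further: luminescence tracks full-length SMN protein made from the SMN2 reporter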
# Settings: HEK293T SMN2-luciferase reporter, siRNA knockdown, 72 h; actives lie on both sides
# Outline: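 Genome-wide siRNA screen (10418 genes, 3 siRNAs each, 1 pmol per well) by reverse transfection in HEK293T cells stably carrying an SMN2-luciferase reporter; luminescence after 72 hours, normalized to negative-control siRNA, log10-transformed, MAD-scored.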
row,Sequence,median seed-adjusted z-score
1,GGGACCGAGAGAUCAGAUATT against PPAP2C,-1.12 (active)
2,GCUUUGAGGAAAAUCCGAATT against SLC26A3,-0.506 (inactive)
3,CCUUCUACAGGAUCUCCAATT against ADRA1A,-1.06 (active)
4,CCUAUGAUCCAACACCAUATT against GMPPA,0.619 (inactive)
5,GAAACGAUAUGAAUGUAAATT against ZNF491,0.0642 (inactive)
6,GCUACAACUGGAUAAGGAATT against FTSJ1,0.0774 (inactive)
7,GAGUCGCUUUAGCUCCGAATT against XPNPEP2,-0.158 (inactive)
8,GCAUCAGCUCACAACAAAATT against SF3B4,-2.56 (active)
9,CGCUUACAAGGUCAACAUUTT against S1PR3,-0.0931 (inactive)
10,GGAGGUUAAAGUGAAGAUUTT against MORF4L2,0.389 (inactive)
11,GCCCGAAAGAGAAAGCGAATT against POU5F1,0.0495 (inactive)
12,GAUCGUUUCCUAUACAGUATT against ESPL1,0.871 (inactive)
13,GCAGAGCAAUGGGAGAGAATT against EPHB4,-0.143 (inactive)
14,CAAUUGGAAUCGUCUUUUUTT against UBAC2,0.611 (inactive)
15,CGUUAUUGCCUGUUUGGAATT against GUCY1A2,-0.186 (inactive)
16,GUGUGAUUCUUGGAGCAAATT against PLD2,-0.743 (inactive)
17,CGUUCAGUCCGUCACCCAATT against GATAD2A,-0.715 (inactive)
18,CGCUUAAGCCUUCCAACAATT against POLR2A,-3.81 (active)
19,CGGGUACAAGGAUUGGUUUTT against ROM1,0.41 (inactive)
20,GAAUAUCUAGGUACAUGGATT against ADCY10,-0.573 (inactive)
21,AGGGCUAUCUGGUAUCUGUTT against SNRPF,-2.66 (active)
22,GGACUUUGACAAGAACAGUTT against CYP1A2,0 (inactive)

row,Sequence,median seed-adjusted z-score
1,CAUGGGUGCUUAUAAGUCATT against IL1A,1.12 (active)
2,CGAGUACCGGGUCAAGAUATT against PLXND1,-0.064 (inactive)
3,GACAGUCACUGAGCAUAGATT against PKD1L2,-1.17 (active)
4,CGUAUACUAUUAUCACGUUTT against ATP6V0A1,0.103 (inactive)
5,GGAUCACCAACAAUCGCAATT against PDE6A,1.25 (active)
6,GCUGUUAAGUAUGCCCUUATT against AKR1A1,-0.255 (inactive)
7,GUCUUUACUCUUCAACUGATT against THBS4,-0.28 (inactive)
8,GGAAGGAAUUCAACCGGAUTT against ZNF366,0.585 (inactive)
9,GAGCUGAACUUGUCAUUCUTT against RANGAP1,-0.0379 (inactive)
10,GGACCCUACCAGAACUACATT against SEMA6D,0.0624 (inactive)
11,GCACGUACCGCUUCGAAAATT against SLC4A10,0.026 (inactive)
12,CAUAGUAGAUCAAAUCUUATT against ZNF284,0.21 (inactive)
13,GAGUGGAAGUUAUCUGUCATT against WBSCR22,-0.21 (inactive)
14,CUGUAGAUCUUUGUCAAAATT against DUS4L,0.525 (inactive)
15,GGCAGAUAACUGAACGAGATT against HECW2,0.38 (inactive)
16,GUUAUCCUCUAAUUGAUAATT against B3GALNT1,0.128 (inactive)
17,GAUGCAUUCGAUGACCUGATT against PTGES2,-0.02 (inactive)
18,GCUACGAAAUGCUUGCUCATT against GALT,0.484 (inactive)
19,CACCGUUCAUCUGCACAGATT against KATNA1,-0.471 (inactive)
20,GACUGAAUGAUAUGAAAGATT against RHOQ,-0.328 (inactive)
21,GUGUCUCAGGGAUAGGUAATT against MICAL2,-0.0224 (inactive)
22,GGAUGGGUCUCGCAAAAUATT against ZFYVE1,-0.546 (inactive)

row,Sequence,median seed-adjusted z-score
1,UGACGUGCACAGGAAGAAATT against OXCT2,-0.449 (inactive)
2,GAAAUGACCUUAUUAGUCATT against RYK,-0.446 (inactive)
3,CAUCCAACGACAAUCUAUATT against ATP1A2,0.248 (inactive)
4,GCCCUGACAUUUCCCGAAATT against FOXJ2,-0.627 (inactive)
5,GCCUCCUUCUUUGACCGGATT against NACC1,1.59 (active)
6,CCAUCGAUGUCUCUGCUAUTT against ABCA1,-1.27 (active)
7,CAUCCCUUGUAAUUCACAATT against ZNF702,0.204 (inactive)
8,GCAAUGAGAUGAACACCGATT against NPEPL1,1.12 (active)
9,GGAUAGCUAAAGAAAUUCATT against IMPA1,-0.295 (inactive)
10,GGACUUGGUUUUUCGUACATT against MED14,-3.22 (active)
11,GCCUUAAGGUCAAGGUCUATT against UNC5B,-0.0207 (inactive)
12,GACAAUAUCCUACCCAUUUTT against SLC25A16,0.0479 (inactive)
13,GGAUGUUAGUAAACUCUCUTT against PSMA4,0 (inactive)
14,GGCCCUAUGUAUAUGCUUUTT against AK3,-0.0313 (inactive)
15,UCACAGACGAGGCAUUUAATT against FTCD,-0.27 (inactive)
16,GUCUAAAUCUCGUUCCAAATT against SRrp35,-0.0574 (inactive)
17,GUCCUGAAGUCACUCCGAUTT against FUT10,-0.629 (inactive)
18,GGAACAUCUUUGUACCUAUTT against NARG1,-1.02 (active)
19,GCCCAUUACUUUACCACUUTT against METTL4,0.244 (inactive)
20,GGAACGAGGCAGAUAUGGATT against NMNAT2,-1.58 (active)
21,GUACGUCCAUUAUGGAGAATT against GPR82,-0.83 (inactive)
22,AGAAAUGUCUUGUAGUGAATT against SYT14L,0.2 (inactive)

row,Sequence,median seed-adjusted z-score
1,CUCUCGUACUUUGAACCUATT against PANK3,-0.185 (inactive)
2,CAGAGAACCCAUUACAUCATT against HADH,1.11 (active)
3,CAAUGUUUACUACAAUGAATT against TUBB2B,0.935 (inactive)
4,CAGUGGAUCUAUAUGAACATT against KIT,-0.686 (inactive)
5,GGACUCAGCAGGAUACAAUTT against FOXJ2,-0.627 (inactive)
6,GCAGAAAGGUGUAACAUAATT against DDI2,1.27 (active)
7,AGGACCAAAUGUCAAUUUATT against IL1RN,0.283 (inactive)
8,CGAACGACAGUUCCACAAATT against PDE6A,1.25 (active)
9,GCUAAUCAUUGAGUAUGCATT against KLHL10,0.0708 (inactive)
10,CCAUCGCAGAGGGAGAUAATT against USP43,0 (inactive)
11,ACAGAACUCGGGACCUUUUTT against H6PD,0.069 (inactive)
12,CGCUCACUGUUCUUCGGCUTT against RAD9A,-0.0564 (inactive)
13,CAUCAGGAAUUACGGGACATT against GPR123,0 (inactive)
14,GCAGAGGAGUCAAUGCUAUTT against ARL8B,-0.477 (inactive)
15,CUAGGAGUCAAAGAAAAUATT against RNPS1,0 (inactive)
16,GCAUCUUCACCAAAGUCAUTT against RHEBL1,-0.268 (inactive)
17,GAAAGACUCUUACCAUUUUTT against SSBP4,0.254 (inactive)
18,GGAUAGAUGUUUCUAUCAATT against SUZ12,-1.65 (active)
19,GCCCUUUACAUACUCUUCATT against IL23R,0.512 (inactive)
20,GGGCUGGAUUGGUACAGGATT against HS3ST2,0.133 (inactive)
21,GUUUUUGUCCUAGCCCAUATT against OTUD7A,-0.53 (inactive)
22,CAAGCUACGUAGAGAUCUATT against KIFC1,0.0417 (inactive)

row,Sequence,median seed-adjusted z-score
1,GGAGAUAGCUUUGCCUAUATT against RBM15B,-0.183 (inactive)
2,GCAUGAGGUUCACCACCAATT against FIBCD1,-0.0249 (inactive)
3,GGAACGGGCUGGAGUUAAATT against FUBP1,-1.52 (active)
4,GGCAGUGUUUAUUUACUAUTT against RHBDL2,0.0701 (inactive)
5,GGUCGAAGCUGUGCAAGGATT against TPPP,-0.16 (inactive)
6,CACCAGCGACGGGAUCUUATT against RHOBTB2,-0.139 (inactive)
7,AGAAUGUGCGGCUUAUUGATT against CCDC88B,-0.153 (inactive)
8,GGAAGAAAGCGGGACUUUUTT against PPME1,0.342 (inactive)
9,CCGAGUAGCUGAAAUUGUUTT against BCL2L14,-0.859 (inactive)
10,ACUUAGCACUUUAUAUUUATT against DUSP2,0.576 (inactive)
11,GCUUACUACACUUUUCUAATT against G6PC2,-0.0362 (inactive)
12,AGUACAACCUGGUGACGCATT against ZNF710,0 (inactive)
13,GAGUCUACCUAAUUCUGGATT against AURKA,-0.108 (inactive)
14,GAGUCAUUAUUGACAACAATT against APH1B,-0.135 (inactive)
15,CACGGUCUGUUCUCAGAUUTT against MXD4,0.688 (inactive)
16,GGAGCAUACAGAACGGACATT against SIPA1L3,0 (inactive)
17,GAGGCGCACUUCAAGCAUATT against CENTA1,-0.555 (inactive)
18,GGACGGUACUACAGUGUAATT against HDAC8,0.835 (inactive)
19,GAUGUACCUUGAUACAGUATT against IDH3A,0.137 (inactive)
20,GCAACAGCAUUGUCCGUGUTT against LRRN2,0.324 (inactive)
21,GGACCACAAUGUACGGAAATT against ATP13A5,0.241 (inactive)
